Test results taken from PubChem BioAssay.
Activity calls are given as the source filed them. How the calls were made is not given here.

experiment: inhibition of 3D7 malaria parasite growth – strain 3D7 (AID 2306);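 further: 0% = DMSO wells and 100% = chloroquine plus artemisinin control wells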; details: P. falciparum 3D7 erythrocytic growth, LDH absorbance, 72 h; at 2 µM; stronger effect = higher value

Growth inhibition, active:
O=C(NCCCCN1CCC(c2c[nH]c3ccc(-c4ccccc4)cc23)CC1)c1ccc(-c2ccccc2)cc1 97%, O=C(CC1SC(N2N=C(c3cccs3)CC2c2ccccc2)=NC1=O)Nc1ccc(Cl)cc1 (stereo not drawn) 83%, N#Cc1cccc(NC(=O)c2cccc(S(=O)(=O)NC3CCN(CC4CCCCC4)C3)c2)c1 (stereo not drawn) 101%, CCOc1cc(C(C)C)ccc1N1CCN(CCCCNC(=O)c2ccc(NC(=O)c3ccc(Cl)cc3)cc2)CC1 101%, COc1ccccc1-c1cccc2c(NC(=O)Nc3ccc4nccc(N5CCN(C)CC5)c4c3)ccnc12 94%, C=C(C)Cn1cc(C2CCN(CCCCNC(=O)c3sc(-c4ccc(Cl)cc4Cl)nc3CO)CC2)c2ccccc21 82%, O=[N+]([O-])c1cccc(NC(=S)N2CCCN(Cc3ccc(C(F)(F)F)cc3)CC2)c1 90%, COc1ccc2nc(C)cc(NCc3cccc4ccccc34)c2c1 102%, O=C(Nc1ccc(Oc2ccccc2)cc1)N(CCN1CCCC1)Cc1ccc(-c2ccc(CN3CCNCC3)cc2)cc1 88%, CCN(CC)CCNc1nc(C=Cc2ccc(Cl)cc2)nc2cc3ccccc3cc12 100%, O=C(N[C@@H](CC1CCCCC1)C(=O)NCCN1CCOCC1)c1ccc(O)c(-c2ccc(Cl)c(Cl)c2)c1 97%, COC[C@H]1CCCN1Cc1ccc(-c2ccc(-c3nc4ccccc4[nH]3)s2)cc1 95%, CN(C)CCOc1ccc(N2CCN(CCCCNC(=O)c3ccc(/C=C/c4cc(Cl)cc(Cl)c4)cc3)CC2)cc1 98%
